Assay results: PubChem BioAssay (NCI)
This is part of a sample that, as a whole, favours compounds with a hit. Of some 83,000 tested, about 20% had one in any assay.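 Activity criterion: percent growth below 10, measured after cells in 96-well plates were exposed to a single compound concentration for 48 hours.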 Unmarked numbers belong to inactive results. Calls of active or inactive are those of the source.

Legend:
Test in all cases: NCI-60 one-dose screen, 48 h (100 = growth as untreated, 0 = no growth, -100 = all killed)
[1] = tested on: DU-145 prostate; conditions: 10 µM
[2] = tested on: K-562 leukemia; conditions: 10 µM
[3] = tested on: MALME-3M melanoma; conditions: 10 µM
[4] = tested on: MDA-MB-231 breast; conditions: 10 µM
[5] = tested on: SF-268 CNS; conditions: 10 µM
[6] = tested on: SF-295 CNS; conditions: 10 µM
[7] = tested on: SF-539 CNS; conditions: 10 µM
[8] = tested on: M14 melanoma; conditions: 10 µM
[9] = tested on: HCT-15 colon; conditions: 10 µM
[10] = tested on: HT29 colon; conditions: 10 µM
[11] = tested on: SNB-75 CNS; conditions: 10 µM
[12] = tested on: SNB-19 CNS; conditions: 10 µM
[13] = tested on: U251 CNS; conditions: 10 µM
[14] = tested on: PC-3 prostate; conditions: 10 µM
[15] = tested on: SK-MEL-5 melanoma; conditions: 10 µM
[16] = tested on: UACC-62 melanoma; conditions: 10 µM unless noted
[17] = tested on: LOX IMVI melanoma; conditions: 10 µM
[18] = tested on: SK-MEL-28 melanoma; conditions: 10 µM
[19] = tested on: RXF 393 renal; conditions: 10 µM
[20] = tested on: UACC-257 melanoma; conditions: 10 µM

| Structure (SMILES) | growth [1] [%] | growth [2] | growth [3] [%] | growth [4] [%] | growth [5] [%] | growth [6] [%] | growth [7] | growth [8] [%] | growth [9] | growth [10] | growth [11] | growth [12] [%] | growth [13] [%] | growth [14] [%] | growth [15] [%] | growth [16] [%] | growth [17] | growth [18] [%] | growth [19] | growth [20] [%] |
| --- | --- | --- | --- | --- | --- | --- | --- | --- | --- | --- | --- | --- | --- | --- | --- | --- | --- | --- | --- | --- |
| c1ccc(Cc2ccccc2)cc1 | 103 | 119% | 96 | 105 | 107 | 110 | 93.5% | 112 | 99% | 118% | 98.9% | 104 | 103 | 82.8 | 116 | 103 | 99.5% | 112 |  |  |
| O=C(Cc1nc2ccc([N+](=O)[O-])cc2nc1CC(=O)c1ccccc1)c1ccccc1 | 50.6 | 43.8% | 46.8 |  | 73.9 | 53 | 18.3% | 48.4 | 35.2% | 75.3% | 65.2% |  | 49.2 | 59.4 | 55 | 53.2 | 3.86% (active) | 64.7 | 89.1% | 86.9 |
| O=C(O)c1ccccc1NCc1ccco1 | 118 | 104% | 108 | 104 | 111 | 114 | 103% | 102 | 108% | 98.7% |  | 108 | 103 | 111 | 100 | 101 | 93.5% | 111 |  | 143 |
| CCc1nn(Cc2ccccc2)c2nc(C)c(CCc3ccccc3)c(Cl)c12 | 102 | 61.1% | 75.5 | 99.7 | 106 | 85.1 | 86.7% | 100 | 98.5% | 88.6% | 93.2% | 80.2 | 96.9 | 76 | 82.7 | 84.5 | 92.6% | 107 |  |  |
| COc1ccc(-c2cc(-c3cc(-c4ccc(OC)cc4)nc(N)n3)nc(N)n2)cc1 | 102 | 98.9% | 91.2 |  | 102 | 96.2 | 98.1% | 104 | 103% | 105% | 91.4% |  | 101 | 96.5 | 97.1 | 91.4 | 95% | 103 | 101% | 99.4 |
| CCS(=O)(=O)CCCl | 96.8 | 93% | 93.3 |  | 106 | 102 | 104% | 94.4 | 91.8% | 110% | 123% |  | 102 | 99.5 | 94.3 | 85.1 | 81.7% | 106 | 105% | 94.5 |
| COc1ccccc1NC(=O)C1=C(C)NC(C)=C(C(=O)Nc2ccccc2OC)C1c1cccc([N+](=O)[O-])c1 | 84.1 | 57.3% | 84.7 |  | 67 | 49.5 | 75.2% | 76.5 | 64.4% | 75.8% | 74.2% |  | 76 | 41.6 | 61.5 | 54.5 | 69.1% | 82.2 | 79.2% | 92.3 |
| COc1ccc2c(c1)CCc1c-2n[nH]c1-c1[nH]nc2c1CCc1cc(OC)ccc1-2 | 86.2 | 20.8% | 46.6 |  | 86.2 | 29.6 | 31.8% | 36.1 | 35.6% | 52.3% | 29.3% |  | 54.2 | 50.4 | 37.2 | 25.8 | 43.8% | 58.7 | 54.3% | 82.5 |
| OC1CCCc2ccccc21 (stereo unspecified) | 114 | 97.9% | 78.8 | 117 | 116 | 93.2 | 96.4% | 113 | 108% | 101% | 88% | 90.8 | 108 | 103 | 111 | 100 |  | 120 |  |  |
| COc1ccc(C2OC(N)=C(O)C2=O)cc1OC (stereo unspecified) | 109 | 94.6% | 95.5 |  | 101 | 99.9 | 90.9% | 111 | 101% | 108% | 101% |  | 111 | 97.2 | 102 | 93.7 | 102% | 105 | 110% | 106 |
| CCOC(=O)c1cc(/C=C/c2ccc(Cl)cc2Cl)on1 | 30.6 | 5.36% (active) | 69.6 |  | 89.1 | 17.6 | -48.5% (active) | 56 | -66.1% (active) | 1.53% (active) | 58.9% |  |  |  | 92.3 | 48.7 | -90.1% (active) | 86.1 | -37.3% (active) | 105 |
| Cc1ccc(C)n1-c1ccsc1C(=O)NNC(=O)C(Cl)Cl | 109 | 97.8% | 93.2 |  |  | 101 | 102% | 106 | 103% | 106% | 104% |  | 107 | 88.5 | 94.8 | 93.4 | 81.7% | 112 | 114% | 98.2 |
| CC1(C)S(=O)(=O)OCCOS1(=O)=O | 107 | 100% | 94.5 |  |  | 97.7 | 100% | 100 | 101% | 105% | 98.7% |  | 95 | 100 | 93.6 | 92.3 | 95.2% | 112 | 114% | 82.2 |
| C/C(O)=C(\C=N\C(N)=S)C(=O)Nc1ccccc1 | 109 | 107% |  | 92.2 | 101 | 110 | 114% | 105 | 110% | 101% | 88.1% | 100 | 97.4 | 93.5 | 97.6 | 96.8 | 96.7% | 116 | 107% | 97.7 |
| COc1ccccc1C1OC2=Nc3cc(C)c(C)cc3NC2C1=O (stereo unspecified) | 88 | 97.7% | 80.2 |  |  | 74.8 | 91% | 84.2 | 80.8% | 93.1% | -13.2% (active) |  | 53 | 82.5 | 78.3 | 76.2 | 72.3% | 106 | 78.3% | 104 |
| Cc1ccc(N)cc1[N+](=O)[O-] | 115 | 108% |  | 122 | 114 | 105 | 113% | 99.8 | 106% | 123% |  | 113 | 98.8 |  | 111 | 105 | 101% |  | 114% | 98.7 |
| Cc1nc2ccccc2c(C(=O)O)c1O | 127 | 127% |  | 101 | 110 |  | 98.1% | 90.3 | 107% | 103% | 98.3% | 93.1 | 103 | 104 | 102 | 93.2 | 96.4% | 122 | 107% | 96.7 |
| CC1C(=O)c2ccccc2CC1C(=O)O (stereo unspecified) | 135 | 103% |  | 109 | 130 |  | 101% | 113 | 115% |  | 82.2% | 128 | 97.1 | 97.6 | 100 | 116 | 92.4% | 114 | 120% | 92.8 |
